Consider nine compounds from PubChem BioAssay (NCI).

Compounds without any hit were thinned out: in the full panel of roughly 83,000, 20% have a hit.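 Assay: single dose, 48 h. Readout: percent growth (0 = no net growth; negative = cell death). Active: <10.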 A number with no mark means an inactive call. Active and inactive are the calls of the source.

Test systems include RPMI-8226 leukemia; OVCAR-8 ovarian; OVCAR-5 ovarian; OVCAR-4 ovarian; SK-OV-3 ovarian; IGROV1 ovarian; OVCAR-3 ovarian; HS 578T breast; NCI/ADR-RES ovarian; T-47D breast; BT-549 breast; MDA-MB-435 melanoma; SW-620 colon; MCF7 breast; HCT-116 colon; HCC-2998 colon; KM12 colon.
Common to all, as to assay: NCI-60 one-dose screen, 48 h (100 = growth as untreated, 0 = no growth, -100 = all killed)
What all share (conditions): 10 µM unless noted

For `Cc1cc(C)n(-c2nc(-c3cccs3)c(C#N)c(=O)[nH]2)n1`, the growth in the assay on RPMI-8226 leukemia is 105%; in the assay on OVCAR-8 ovarian it was 102%; in the assay on OVCAR-5 ovarian it was 105%; in the assay with OVCAR-4 ovarian, 91.1%; in the assay with SK-OV-3 ovarian it was 90.9%; in the assay on IGROV1 ovarian it was 108%. Besides, the growth with OVCAR-3 ovarian was 94.7%; in the assay with HS 578T breast, 106%; in the assay on NCI/ADR-RES ovarian, 85.7%; in the assay on T-47D breast, 80.6%; in the assay on BT-549 breast it was 83%; in the assay with MDA-MB-435 melanoma it was 95.2%. Besides, the growth is 102% with SW-620 colon; 89.8% in the assay with MCF7 breast; 85.1% with HCT-116 colon; 96.7% in the assay on HCC-2998 colon; 97.9% in the assay with KM12 colon.

Turning to `CCOC(=O)NCCc1nc2c([nH]1)c(=O)n(C)c(=O)n2C`, the growth was 106% in the assay with RPMI-8226 leukemia; 107% in the assay on OVCAR-8 ovarian; 90.3% in the assay on OVCAR-5 ovarian; 107% in the assay with OVCAR-4 ovarian; 122% in the assay on SK-OV-3 ovarian; 97.1% with IGROV1 ovarian. Also, the growth with OVCAR-3 ovarian is 113%; in the assay with HS 578T breast, 104%; in the assay with NCI/ADR-RES ovarian, 99.8%; with T-47D breast, 102%; in the assay on BT-549 breast it was 97.6%; in the assay with MDA-MB-435 melanoma, 101%. The growth is 103% in the assay on SW-620 colon; 95.4% with MCF7 breast; 92.7% with HCT-116 colon; 99.7% in the assay on HCC-2998 colon; 101% in the assay on KM12 colon.

For the compound `C=C(C)[C@@H]1CC[C@]2(C(=O)N=C=S)CC[C@]3(C)[C@H](CC[C@@H]4[C@@]5(C)CCC(=O)C(C)(C)[C@@H]5CC[C@]43C)[C@@H]12`, the growth in the assay on RPMI-8226 leukemia was 16.1%; in the assay with OVCAR-8 ovarian, 24.3%; with OVCAR-5 ovarian, 49.1%; with OVCAR-4 ovarian, 31.4%; with SK-OV-3 ovarian it was 14.7%; with IGROV1 ovarian, 66.2%. Also, the growth in the assay on OVCAR-3 ovarian was 25.7%; in the assay on HS 578T breast, 33%; with NCI/ADR-RES ovarian, 28.2%; in the assay with T-47D breast, 18.1%; in the assay on BT-549 breast, 47.3%; with MDA-MB-435 melanoma it was 47.1%. Besides, the growth with SW-620 colon is 28.8%; in the assay on MCF7 breast it was 16.4%; in the assay with HCT-116 colon, 13.8%; in the assay with HCC-2998 colon, 43.3%; in the assay with KM12 colon, 21.2%.

`O=[N+]([O-])c1ccc(N=Nc2c(O)c(N=Nc3cc([N+](=O)[O-])cc([N+](=O)[O-])c3O)cc(N=Nc3cc(S(=O)(=O)O)cc4cc(S(=O)(=O)O)cc(O)c34)c2O)cc1`: the growth in the assay on RPMI-8226 leukemia was 102%; with OVCAR-8 ovarian, 108%; in the assay on OVCAR-5 ovarian, 104%; in the assay with OVCAR-4 ovarian, 98.4%; with SK-OV-3 ovarian, 96.2%; in the assay with IGROV1 ovarian, 108%. For the same compound, the growth with OVCAR-3 ovarian is 104%; with HS 578T breast, 101%; in the assay with NCI/ADR-RES ovarian, 103%; in the assay on T-47D breast, 109%; in the assay on BT-549 breast, 104%; in the assay with MDA-MB-435 melanoma, 107%. Also, the growth in the assay with SW-620 colon was 108%; in the assay with MCF7 breast, 99.6%; in the assay with HCT-116 colon it was 80.9%; in the assay on HCC-2998 colon, 104%; in the assay with KM12 colon, 103%.

Consider `O=C(Nc1ccc2ncnc(Nc3ccc(F)c(Cl)c3)c2c1)c1ccccc1`, for which the growth in the assay with RPMI-8226 leukemia is 66.9%; in the assay with OVCAR-8 ovarian it was 79.1%; in the assay with OVCAR-5 ovarian, 83.9%; in the assay on OVCAR-4 ovarian, -39.8% (active); with SK-OV-3 ovarian, 45.1%; with IGROV1 ovarian, 28.5%. The growth is 32.5% in the assay with OVCAR-3 ovarian; 82.8% with HS 578T breast; 65.9% in the assay with NCI/ADR-RES ovarian; 45.3% in the assay on T-47D breast; 74.2% in the assay with BT-549 breast; 80.4% with MDA-MB-435 melanoma. Moreover, the growth in the assay on SW-620 colon was 88%; in the assay with MCF7 breast, 47.2%; in the assay with HCT-116 colon, 47.2%; with HCC-2998 colon it was 98.7%; in the assay with KM12 colon, 79.6%.

Consider `CC(=O)c1ccc(NC(=O)CSc2nnc(-c3cc(-c4ccc(Cl)cc4)nc4ccccc34)o2)cc1`, for which the growth was 25.5% with RPMI-8226 leukemia; 82% in the assay with OVCAR-8 ovarian; 96.7% in the assay on OVCAR-5 ovarian; 71.1% in the assay with OVCAR-4 ovarian; 90.1% in the assay with SK-OV-3 ovarian; 92.7% with IGROV1 ovarian. The growth with OVCAR-3 ovarian was 107%; in the assay on HS 578T breast, 110%; with NCI/ADR-RES ovarian, 83.2%; with T-47D breast, 79.1%; with BT-549 breast, 79.7%; in the assay with MDA-MB-435 melanoma, 85.5%. Also, the growth is 75.6% in the assay with SW-620 colon; 55.8% in the assay on MCF7 breast; 20.8% with HCT-116 colon; 101% in the assay on HCC-2998 colon; 89.3% in the assay on KM12 colon.

Consider `CC(=O)OCC1SC(OC(C)=O)C(NC(=O)/C=C/CCl)C(OC(C)=O)C1OC(C)=O` (stereo not drawn), for which the growth with RPMI-8226 leukemia is 95.2%; in the assay on OVCAR-8 ovarian it was 98.2%; in the assay on OVCAR-5 ovarian, 148%; with OVCAR-4 ovarian, 101%; in the assay with SK-OV-3 ovarian, 86.4%; with IGROV1 ovarian, 105%. The growth was 102% in the assay on OVCAR-3 ovarian; 93.5% in the assay with HS 578T breast; 103% in the assay on NCI/ADR-RES ovarian; 90.6% with T-47D breast; 105% in the assay on BT-549 breast; 101% in the assay on MDA-MB-435 melanoma. The growth is 107% with SW-620 colon; 85.8% in the assay on MCF7 breast; 101% with HCT-116 colon; 104% in the assay with HCC-2998 colon; 102% in the assay on KM12 colon.

On to `COc1ccc(-c2cn(-c3ccc(Cl)cc3)c(=S)[nH]2)cc1OC`, for which the growth in the assay on RPMI-8226 leukemia is 12.9%; in the assay on OVCAR-8 ovarian, 53%; with OVCAR-5 ovarian, 64.1%; in the assay on OVCAR-4 ovarian, 86.8%; in the assay with SK-OV-3 ovarian, 79.3%; in the assay with IGROV1 ovarian, 49.4%. Also, the growth is 88.4% in the assay with OVCAR-3 ovarian; 100% in the assay with HS 578T breast; 37% with NCI/ADR-RES ovarian; 68.1% in the assay with T-47D breast; 78.6% in the assay on BT-549 breast; 86.1% with MDA-MB-435 melanoma. Besides, the growth in the assay on SW-620 colon was 114%; with MCF7 breast, 72.2%; in the assay on HCT-116 colon, 32.2%; in the assay on HCC-2998 colon, 79.2%; in the assay on KM12 colon, 70.2%.

`Cc1c(Cl)cccc1NC(=O)c1sc2nc3c(cc2c1N)CCCCCC3`: the growth with RPMI-8226 leukemia was 18.4%; in the assay on OVCAR-8 ovarian it was 17.5%; with OVCAR-5 ovarian it was 46.7%; in the assay on OVCAR-4 ovarian it was 46.8%; in the assay with SK-OV-3 ovarian, 34.8%; with IGROV1 ovarian, 42.9%. The growth in the assay with OVCAR-3 ovarian is -18.1% (active); in the assay with HS 578T breast, 24.6%; with NCI/ADR-RES ovarian, 17.1%; in the assay on T-47D breast, 40.2%; in the assay on BT-549 breast, 11.2%; in the assay on MDA-MB-435 melanoma it was -19.5% (active). Besides, the growth with SW-620 colon is 21.4%; in the assay on MCF7 breast, 15.1%; with HCT-116 colon, 5.07% (active); with HCC-2998 colon, 52.2%; in the assay on KM12 colon it was 19.1%.
